FBW7 act: human FBW7 E3 ligase activation, primary screen | Q969H0 | AlphaScreen FBW7–phospho-cyclin E peptide binding, activator screen | normalized activity (activation), % at 26.1 µM | actives 0.13% (n = 650,000) | AID 1259310; in the data active = normalized activity above about 1.9%;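 note: purified mutant Fbw7 with reduced substrate affinity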
GPR151 activ: activators of human GPR151 | activation, % at 11.2 µM | AID 1508602 | actives 1% (n = 650,000) | PathHunter beta-arrestin GPR151 cells, luminescence; in the data active = activation above about 4.9%;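 note: 0% = median of compound wells and 100% = cells with positive control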
Target sequence (Q8TDV0 whole entry, looked up): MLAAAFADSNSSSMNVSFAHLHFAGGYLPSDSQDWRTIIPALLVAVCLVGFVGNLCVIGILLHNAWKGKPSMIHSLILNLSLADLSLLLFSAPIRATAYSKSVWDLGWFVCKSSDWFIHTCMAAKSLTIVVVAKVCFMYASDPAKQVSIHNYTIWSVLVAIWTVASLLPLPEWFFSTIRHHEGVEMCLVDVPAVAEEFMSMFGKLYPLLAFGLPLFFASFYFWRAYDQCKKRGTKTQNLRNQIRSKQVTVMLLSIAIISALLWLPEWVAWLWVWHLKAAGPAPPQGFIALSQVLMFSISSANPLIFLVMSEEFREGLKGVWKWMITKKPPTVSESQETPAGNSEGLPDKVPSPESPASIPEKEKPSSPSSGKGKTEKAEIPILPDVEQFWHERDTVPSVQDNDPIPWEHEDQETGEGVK
TEAD-YAP inh: TEAD-YAP interaction inhibition. HEK-TIYL cells, TEAD-Gal4/YAP UAS-luciferase luminescence. inhibition, % at 9.12 µM. actives 1.4% (n = 640,000). AID 1259422; in the data active = inhibition above about 32%;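 note: 0% = median of test compound wells and 100% = reference inhibitor wells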
MITF primary: blocks human microphthalmia-associated transcription factor | O75030 | AlphaScreen MITF homodimerization, bead proximity signal | inhibition, % at 2.6 µM | actives 0.91% (n = 650,000) | AID 1259374; in the data active = inhibition above about 50%;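 note: 0% = vehicle wells with protein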
GPR151 confirm: confirmation of human GPR151 activators; shares compounds with GPR151 activ; GPR151 PathHunter beta-arrestin cells, luminescence, 90 min; % of EA-reagent control over plate median; activation, % at 11.2 µM; 6,700 tested, under 10 active; AID 1508609;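 active = mean percent activation across replicates above the confirmation screen cutoff of 4.91%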
GPR119 counter: activates human GPR119 in a GPR151 counter-screen | shares compounds with GPR151 activ | GPR119 PathHunter beta-arrestin cells, luminescence, 90 min; 0 = compound-well median, 100 = enzyme-acceptor control | activation, % at 11.2 µM | actives 0.3% (n = 6,700);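 active = mean percent activation in the counterscreen above 29.09%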;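 note: counterscreen on off-target GPR119 to flag nonselective hits from the GPR151 activator screen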
An asterisk follows results filed as active; x = not tested or not shown; ! = not confirmed by another sample. Hits are enriched below; roughly 3.4% of the tested compounds scored in any of these assays.

SMILES | FBW7 act | GPR151 activ | TEAD-YAP inh | MITF primary | GPR151 confirm | GPR119 counter
COc1ccc(N2C(=O)CC(NCCNC(=O)c3ccc(Cl)cc3)C2=O)cc1 (stereo not given) | 0.2 | 17.8* | 2.8 | 7.1 | -0.1 | 12.2
O=C(CN(Cc1ccccc1)S(=O)(=O)c1ccc(Br)cc1)N1CCCCC1 | -0.1 | -1.0 | 6.6 | 1.0 | x | x
CCc1ccc(N(C(=O)c2csnn2)C(C(=O)NC(C)(C)CC)c2ccncc2)cc1 (stereo not given) | -0.1 | 21.9* | -8.4 | 9.7 | 0.0 | 7.9
O=C(C[n+]1ccccc1)Nc1ccccc1C(=O)O | 0.0 | 7.5* | 4.4 | -5.8 | 0.7 | -1.9
Cc1cc(OC(C)C(=O)NC2CCS(=O)(=O)C2)cc(C)c1Cl (stereo not given) | 0.0 | 0.2 | -9.7 | -9.0 | x | x
O=C(O)c1cc(N2C(=O)C3C4C=CC(C4=C(c4ccccc4)c4ccccc4)C3C2=O)ccc1Cl (stereo not given) | -0.1 | 5.1* | 1.2 | -5.9 | -0.1 | 5.1
CC(C)c1ccc(/C=N/Nc2nncc(=O)[nH]2)cc1 | -0.6 | 5.6* | -43.6 | 17.1 | 0.0 | -12.0
COc1ccccc1/C=C/C(=O)NCc1ccco1 | 0.1 | 8.9* | -5.3 | 6.4 | -1.1 | -12.7
CCN(CC)c1ccc(C2C(C(=O)Nc3cccc(C)n3)=C(C)NC3=C2C(=O)CCC3)cc1 (stereo not given) | 0.0 | 0.1 | 1.9 | 0.6 | x | x
O=S(=O)(Nc1ccc(-c2nc3ccccc3[nH]2)cc1)c1ccc(-n2cccn2)cc1 | 0.1 | 5.8* | 0.8 | -20.4 | 1.3 | 17.1
CCOC(=O)C1=C(C)N=c2s/c(=C\c3ccc(C)cc3)c(=O)n2C1c1ccccc1OC (stereo not given) | -0.1 | 8.6* | 5.6 | -10.6 | -1.2 | -13.8
N#Cc1ccccc1NC(=O)c1c(O)c2c([nH]c1=O)CCCC2 | -0.1 | 0.8 | -0.9 | -5.1 | x | x
N#Cc1ccc(CSc2nnc(-c3cccc(S(=O)(=O)N4CCCCC4)c3)o2)cc1 | -0.1 | 8.7* | -3.3 | 0.2 | 0.9 | -7.4
O=C(Cn1cc([N+](=O)[O-])cn1)n1cccn1 | 0.0 | 5.5* | -4.1 | -5.6 | -1.4 | -11.3
C=CCOC(=O)C1=C(C)NC(C)=C(C(=O)OCC=C)C1c1cccc(Oc2ccccc2)c1 | 0.8 | 7.1* | 2.9 | 8.6 | -0.5 | -3.6
COC(=O)C1=C(C)Nc2ncnn2C1c1cc(Br)c(O)c(OC)c1 (stereo not given) | -0.1 | -0.8 | -20.4 | -8.4 | x | x
Cc1nccn1-c1ccc(NC(=O)C2CCCN(C3CCSCC3)C2)cc1 (stereo not given) | 0.1 | 6.8* | 12.5 | -22.5 | 1.1 | -3.0
CCCC(=O)NCc1ccc(OC)cc1 | -0.1 | 1.4 | -14.7 | -2.0 | x | x
CC(C)C(C)NC(=O)CSc1nnc(COc2ccccc2Cl)o1 (stereo not given) | 0.1 | 7.7* | 9.5 | 8.2 | -0.7 | -2.5
CCc1ccc(NC(=O)c2ccc(F)c(S(=O)(=O)N(CC)Cc3ccccc3)c2)cc1 | -0.2 | -0.1 | -2.2 | -5.1 | x | x
COc1ccc(/C=C2/NC(=O)NC2=O)c(OC)c1OC | 0.0 | 0.7 | 9.1 | 4.3 | x | x
Cc1cc(CN(C)C(=O)CC2(c3cccc(F)c3)CC(=O)N(Cc3cccnc3)C2=O)n[nH]1 (stereo not given) | 0.3 | 12.2* | -0.2 | 13.3 | -0.1 | 6.7
O=C(NC(=S)Nc1ccc(N2CCOCC2)cc1)c1ccccc1Cl | 0.0 | 0.3 | -17.5 | 6.7 | x | x
COc1ccc(S(=O)(=O)NCC2CCCN(CCCC3CCCC3)C2)cc1 (stereo not given) | 0.1 | 5.8* | 3.9 | -13.3 | -0.1 | 3.1
C/C(=N\NC(=O)c1cccc([N+](=O)[O-])c1)c1cccs1 | 0.0 | -0.4 | 2.2 | -3.0 | x | x
SMILES | FBW7 act | GPR151 activ | TEAD-YAP inh | MITF primary | GPR151 confirm | GPR119 counter
Cc1nn(C)c(C)c1-c1ncc(C(=O)Nc2ccccc2)s1 | 0.0 | 5.7* | -30.0 | 1.7 | 0.3 | -0.6
CCOc1ccc(NC(=O)c2ccccc2Nc2ccc(S(=O)(=O)C(F)(F)F)cc2[N+](=O)[O-])cc1 | 0.0 | -0.3 | 3.0 | 10.2 | x | x
NC(=O)c1ccsc1NC(=O)CSc1ccc(Cl)cc1 | 0.1 | 9.5* | -32.9 | -0.9 | -0.8 | 6.6
O=C(NCCc1ccc(O)cc1)c1cccc(N2CCC(N3CCOCC3)CC2)n1 | 0.0 | 5.6* | 3.7 | 1.8 | -1.1 | -14.6
Cc1sc(NC(=O)c2ccc(Cl)s2)c(C(N)=O)c1C | 0.0 | -1.5 | -61.4 | -6.5 | x | x
CCCCCCCCCCCCCCCCCCOC[C@H](COP(=O)(O)OCC[N+](C)(C)C)OC(C)=O | x | 5.2* | x | -13.5 | -0.1 | -7.4
CCOC(=O)c1c(NC(=O)COc2ccc(CC)cc2)sc2c1CCC2 | 0.6 | -0.5 | -7.6 | 1.5 | x | x
CC(=O)c1ccc(NC(=O)CSc2nnc(C34CC5CC(CC(C5)C3)C4)n2C)cc1 | -0.3 | 6.2* | -22.9 | 0.3 | -1.2 | -8.1
Cc1nnc(NCc2ccccc2)[nH]c1=O | 0.1 | -0.1 | 2.1 | 10.5 | x | x
COCCNC(=O)c1sc2ncnc(N3CCc4ccccc4C3)c2c1C | -0.2 | 5.3* | -2.7 | 0.3 | -0.6 | -0.1
O=C(Nc1ccc(Cl)c(Cl)c1)c1ccc(F)c(S(=O)(=O)NC2CCCC2)c1 | 0.1 | -0.5 | 9.6 | 14.2 | x | x
CCCNC(=O)c1cccc(N2CCC(N3CCOCC3)CC2)n1 | 0.0 | 1.0 | 2.6 | 13.0 | x | x
CC(C)NC(=O)c1cc(=O)[nH]c2ccc(S(=O)(=O)N3CCCC3)cc12 | 0.7 | 6.3* | 9.1 | 13.2 | -0.2 | -0.6
O=C1CCCN1CCCNc1nccc(NC2CC2)n1 | 0.1 | 5.5* | -10.3 | -11.1 | 0.1 | -4.3
COc1ccccc1N(CC(=O)N[C@H](C)c1ccccc1)S(C)(=O)=O | 0.0 | 0.3 | 8.6 | 3.4 | x | x
COc1cccc(NC(=S)NCc2cccnc2)c1 | 0.3 | 6.1*! | 7.2 | 15.1 | -0.7 | 0.3
CC(C)CN(C(=O)c1ccccc1Cl)c1nnc(-c2ccncc2)s1 | -1.3 | 6.3* | -5.5 | 12.2 | 0.1 | -2.1
CCOc1ccc(NC(=O)C(=O)C2C(=O)Nc3ccccc32)cc1 (stereo not given) | 0.8 | 0.0 | 6.0 | 13.5 | x | x
Cc1cccc2nc(Cn3ccccc3=O)cn12 | 0.0 | 0.0 | -1.3 | 12.7 | x | x
CCOC(=O)N1CCN(C(=O)C2CC23CCN(Cc2cn(C)c4ccccc24)CC3)CC1 (stereo not given) | 0.8 | -1.1 | 8.2 | -1.1 | x | x
COC(=O)CN(C)C(=O)CC1C(=O)NCCN1Cc1cccs1 (stereo not given) | -0.1 | 0.5 | -4.7 | -1.1 | x | x
Cc1nnc(C)c2c(C)n(C(C)c3ccccc3)c(C)c12 (stereo not given) | -0.1 | -0.6 | -27.3 | -4.8 | x | x
COCCCN1C(=O)c2ccccc2CC1(C)C(=O)NC1CCCCCC1 (stereo not given) | -0.1 | 5.6* | -3.6 | -7.2 | -0.1 | -3.4
Cc1cc(C(F)(F)F)nn1CC(=O)Nn1c(C2CCCCC2)nc2ccccc2c1=O | 0.3 | -0.6 | -3.3 | -1.8 | x | x
CCN1CCN(c2ncnc3sc(C(=O)Nc4ccc(F)cc4)c(C)c23)CC1 | -0.1 | 5.2* | -1.0 | 2.6 | -0.4 | 6.2
O=C(O)/C(=C\c1ccccc1)NC(=O)c1cccc2ccccc12 | -0.1 | 0.4 | 0.4 | 0.1 | x | x

Screening results: PubChem, The Scripps Research Institute Molecular Screening Center
